Columns and labels:
Assay in all cases: PBM binding z-score (relative to random genomic background probes); higher = stronger binding; sequences stand for … in GC…GCGATTGACAGCGTAGAATGAAGG
[1] = system: FXR:RXRa (NR concentration 270 nM, RXRa partner concentration 90 nM)
Method in brief: (§1)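 Scanned fluorescence from custom Agilent 4×180K protein-binding microarrays was regression-normalized. Binding z-scores use random background probes as reference. Ligand-free nuclear receptor dimers were incubated on the arrays for 1 h and detected with antibodies against each partner (one per run).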

[2] = system: LXRa:RXRa (NR concentration 270 nM, RXRa partner concentration 90 nM)
Method in brief: as §1

[3] = system: LXRa homodimer (NR concentration 270 nM)
Method in brief: as §1

[4] = system: LXRb:RXRa (NR concentration 270 nM, RXRa partner concentration 90 nM)
Method in brief: as §1

[5] = system: LXRb homodimer (NR concentration 270 nM)
Method in brief: as §1

[6] = system: PPARa:RXRa (NR concentration 270 nM, RXRa partner concentration 90 nM)
Method in brief: as §1

[7] = system: PPARg:RXRa (NR concentration 180 nM, RXRa partner concentration 90 nM)
Method in brief: as §1

[8] = system: PPARg:RXRa 270nM:90nM, anti-RXR (NR concentration 270 nM, RXRa partner concentration 90 nM)
Method in brief: as §1

[9] = system: PPARg:RXRa 30nM:10nM, anti-RXR (NR concentration 30 nM, RXRa partner concentration 10 nM)
Method in brief: as §1

[10] = system: PPARg:RXRa 90nM:30nM, anti-RXR (NR concentration 90 nM, RXRa partner concentration 30 nM)
Method in brief: as §1

[11] = system: PPARg:RXRa DBDmut IVT, anti-RXR (DBD mutation: RXRa K156A/R161A, NR concentration 270 nM, RXRa partner concentration 90 nM)
Method in brief: as §1

[12] = system: PPARg:RXRa IVT, anti-PPARg (NR concentration 270 nM, RXRa partner concentration 90 nM)
Method in brief: as §1

[13] = system: PPARg DBDmut:RXRa IVT, anti-PPARg (DBD mutation: PPARg1 K132A/R137A, NR concentration 270 nM, RXRa partner concentration 90 nM)
Method in brief: as §1

[14] = system: PPARg DBDmut IVT, anti-PPARg (DBD mutation: PPARg1 K132A/R137A, NR concentration 270 nM)
Method in brief: as §1

[15] = system: PPARg homodimer (NR concentration 180 nM)
Method in brief: as §1

[16] = system: PXR:RXRa (NR concentration 270 nM, RXRa partner concentration 90 nM)
Method in brief: as §1

[17] = system: PXR homodimer (NR concentration 270 nM)
Method in brief: as §1

[18] = system: RARa:RXR (NR concentration 270 nM, RXRa partner concentration 90 nM)
Method in brief: as §1

[19] = system: RARa homodimer (NR concentration 270 nM)
Method in brief: as §1

[20] = system: RARb:RXRa (NR concentration 270 nM, RXRa partner concentration 90 nM)
Method in brief: as §1

Sequence	PBM binding z-score [1]	PBM binding z-score [2]	PBM binding z-score [3]	PBM binding z-score [4]	PBM binding z-score [5]	PBM binding z-score [6]	PBM binding z-score [7]	PBM binding z-score [8]	PBM binding z-score [9]	PBM binding z-score [10]	PBM binding z-score [11]	PBM binding z-score [12]	PBM binding z-score [13]	PBM binding z-score [14]	PBM binding z-score [15]	PBM binding z-score [16]	PBM binding z-score [17]	PBM binding z-score [18]	PBM binding z-score [19]	PBM binding z-score [20]
CAAACTAGGTCAAGGTCAAAGTCGGTTTGTGCCA	6.65	5.95	4.23	4.67	1.63	6.12	9.81	8.12	7.05	8.27	8.86	8.63	3.11	0.796	3.64	5.25	2.25	5.33	2.13	5.19
TGAATGAGGTTATAGATCAGGGAACGTGGCGTCG	1.56	1.48	-0.163	0.762	0.262	2.84	2.57	3.62	2.18	3.73	1.18	1.89	1.37	0.361	1.11	0.894	0.211	1.58	0.661	1.34
CCTATTAGTTGACCATAAGGGCATCCGAAGCTCG	0.924	0.501	0.549	0.384	0.423	0.26	0.493	0.533	-0.0651	0.145	0.225	0.238	0.764	0.611	0.73	0.903	1	0.903	1.97	1.37
ACTATTAGTTGACTTACGGCAACCGATACGACGC	0.213	0.066	0.174	0.412	0.908	-0.179	1.09	0.0509	0.212	0.113	-0.0111	0.189	0.614	1.35	0.496	-0.0445	-0.0464	0.256	0.942	0.199
CCTATTAGTTGGCCATAAGGGCAACCGAAGCTCG	0.403	0.0422	-0.122	-0.00443	-0.0843	0.154	0.332	0.665	-0.257	0.493	0.405	0.608	0.65	-0.464	0.599	0.101	0.238	0.307	0.354	1.11
CCTAGTCGGTCAGGAGGTCACACACCGGATATGA	3.96	4	2.81	3.49	0.605	4.55	4.89	5.09	3.26	4.26	2.85	4.85	0.312	0.324	4.25	4.34	1.2	5.23	2.27	4.25
TAGCCTAGGTCATTCAGGGGCCAGTAAAGAAAGC	4.75	4.05	0.681	3.17	0.778	3.73	1.61	2.56	0.576	1.76	1.81	3.14	0.536	0.653	1.04	2.39	-0.023	3.28	0.0478	3.86
CCTGTTAGGTCAATGGTCAGCTAAAGCAGCTCGC	3.84	2.92	0.645	2.06	1.38	3.49	3.07	4.36	2.03	3.91	3.49	3.13	-0.195	-0.0792	2.54	1.43	0.214	2.39	1.21	4.14
TCTTGAAGATCAAGCAGGTTAAGAAAGCCTGAGT	0.132	0.199	-0.36	0.402	-0.998	0.437	-0.324	1.11	2.96	1.74	1.28	-0.366	0.0587	-0.888	-0.603	0.456	-0.168	0.215	-1.22	0.0323
CCTAGTTGGTCAAGTTCACACACGCTATAGGTAC	1.66	2.31	1.74	2.18	0.695	2.19	1.3	1.5	0.803	1.16	1.95	1.82	0.944	1.02	2.59	3.63	5.51	2.27	1.56	2.92
ATCTCTAGGTAACCAAGTTCAGTGAGTGCCGAAC	0.417	0.863	0.949	0.855	0.746	1.04	0.34	0.67	-0.0594	0.338	3.88	2.77	0.349	0.828	0.761	2.12	3.09	0.548	0.845	1.21
ACAGACAGGTGAGTGAAGGTAACTAAGCTGGACG	0.105	-0.0477	-0.437	-0.48	-0.463	0.107	0.457	-0.0366	-0.0843	-0.406	0.098	0.719	-0.328	-0.677	-0.864	-0.279	-0.0557	0.0664	0.112	0.425
TCAGACAGGTGAAGGTAACTGAGGTACGCAGTCG	1.04	1.01	-0.19	0.598	-0.756	1.2	0.727	1.98	3.74	2.96	2.45	1.54	0.121	-0.373	0.384	0.388	-0.0672	0.874	0.545	1.04

— the supplement of paper PMC6555819
